This note sets out measurements from PubChem BioAssay AID2315 (National Center for Advancing Translational Sciences (NCATS), 2010).

Hit rate of the full screen: of about 290,000 compounds, about 27,000 (9.3%) were called active. The entries come from a sample that favours actives as a whole. Values without a mark were called inactive. Cut-off read from the data, not from the text of the source: active = inhibition mostly above about 28% (no sharp cut-off); inactive = mostly below about 43%.

This experiment in a line: A qHTS for Small Molecule Inhibitors of Shiga Toxin. Note: 0% is about no effect. As to conditions: Vero cells, Shiga toxin protein synthesis inhibition reporter; at 38.7 µM, active compounds read high.
In general, inhibition refers to the drop in the measured response relative to a control, in per cent. As to `O=C1CCC(C(=O)N2CCCCO2)CN1Cc1cccc(C(F)(F)F)c1` (configuration not stated), the inhibition is 29.5%.

Regarding `O=C(CCc1ccccc1F)N1CCN(c2ccccc2)CC1`, the inhibition is -0.211%.

Regarding `C/C(=N\NC(=O)Cc1ccccc1[N+](=O)[O-])c1cccnc1`, the inhibition is -10.2%.

Consider `Cc1cc(C)cc(C(=O)OCC(=O)NCCNC(=O)COC(=O)c2cc(C)cc(C)c2)c1`, for which the inhibition was 22.3%.

For `CCOC(=O)CSc1nnc(NC(=O)C2CC(=O)N(c3ccc(F)cc3)C2)s1` (configuration not stated), the inhibition was -11.5%.

Consider `COc1ccc(S(=O)(=O)/N=C2\C=C(NS(=O)(=O)c3ccccc3)C(=O)c3ccccc32)cc1`, for which the inhibition is 61.3% (active).

As to `NS(=O)(=O)c1ccc(CCNC(=O)c2ccc(Cl)cc2[N+](=O)[O-])cc1`, the inhibition is 12.8%.

With `CCOc1ccc(C(=O)Nc2ccc(S(=O)(=O)NCC3CCCO3)cc2)cc1OCC` (configuration not stated), the inhibition was 12.5%.

`O=C(c1ccc(F)cc1)N1CCCC(c2nc(-c3cccs3)no2)C1` (configuration not stated): the inhibition is 16.4%.

Consider `COC(=O)CSc1nnc(-c2cccnc2)o1`, for which the inhibition was 8.44%.

Consider `O=c1[nH]n(-c2ccc([N+](=O)[O-])cc2)c(=O)c2ccccc12`, for which the inhibition was -17%.

In the case of `Cc1cccc(C)c1-n1c(C)cc(/C=C2\C(=O)NN(c3ccccc3)C2=O)c1C`, the inhibition was -7.74%.

For `Cc1cccc(C)c1Nc1nnc(SCC(=O)Nc2sccc2C#N)s1`, the inhibition is -3.87%.

Regarding `Cc1c(NC(=O)CSCc2ccccc2)cccc1C(=O)O`, the inhibition is 31.3%.

Consider `Cc1nc(N2CCOCC2)nc2c1CCCC2`, for which the inhibition was 35.4%.

Regarding `Cc1ccccc1N1CCN(CC(=O)NCc2ccc(Cl)cc2)CC1`, the inhibition was -5.06%.

In the case of `COCCNc1cc(-c2ccccc2)nc2cc(-c3cccc(F)c3)nn12`, the inhibition was 13.9%.

Take `Cc1ccc(-c2nc(C)sc2CC(=O)O)cc1`: the inhibition was -13.7%.

For the compound `CN(CC(=O)Nc1c(Cl)cccc1Cl)C(=O)c1ccncc1`, the inhibition is -30.3%.

Consider `COCCNc1nc(-n2nc(C)cc2C)nc2sc3c(c12)CCCC3`, for which the inhibition is 51.2% (active).

On to `CC(=O)Oc1ccc(NC(=O)CCC2CCCCC2)c(C(=O)O)c1`, for which the inhibition is 9.77%.

Consider `COc1ccc(-n2nc(C(=O)NCC(=O)N3CCN(c4ccccc4OC)CC3)c3ccccc3c2=O)c(OC)c1`, for which the inhibition was 73.3% (active).

For the compound `CCC1S/C(=N/N=C/c2ccco2)NC1=O` (configuration not stated), the inhibition is 22%.

On to `O=C(CCC1CCCC1)N=C1SC2CS(=O)(=O)CC2N1Cc1ccccc1` (configuration not stated), for which the inhibition was 14.2%.

With `Cc1c(NC(=O)CCCOc2ccccc2)cccc1[N+](=O)[O-]`, the inhibition was 10.4%.

Regarding `O=C(Cc1ccccc1Cl)N1CCN(c2ccccn2)CC1`, the inhibition was 7.93%.

Turning to `Fc1ccc(-c2ccc(NCCN3CCOCC3)nn2)cc1`, the inhibition is 51.7% (active).

`Cc1cc(C)nc(Nc2ncn[nH]2)n1`: the inhibition is -5.43%.

With `O=C(N/N=C/c1c(O)n(C2CC2)c(=S)[nH]c1=O)c1ccccc1`, the inhibition is 84.6% (active).

Turning to `O=C(COc1ccc2c3c(c(=O)oc2c1)CCCC3)NCC(O)c1ccccc1` (configuration not stated), the inhibition was -3.53%.

On to `Cc1ccc(CN2CCN(c3ncccn3)CC2)c(C)c1`, for which the inhibition was 6.99%.

`Cc1ccc(NC(=S)N/N=C2/CCCc3c(C)cc(C)cc32)cc1`: the inhibition is -4.99%.

Regarding `CC(=O)N(C)c1ccc(NC(=O)Nc2cccc3ccccc23)cc1`, the inhibition is 77.5% (active).

With `COc1cccc(NC(=O)c2ccc(S(=O)(=O)N(C)C)cc2)c1`, the inhibition is 70.6%.

Regarding `COc1ccc(NC(=S)N2CCC(NC(=O)c3cccc(F)c3)CC2)cc1`, the inhibition is -12.4%.

Turning to `Cc1noc(C)c1/C=N/Nc1ccc2ccccc2n1`, the inhibition was 64.2% (active).

`CCc1nnc(NC(=O)c2nc3nccc(C)n3n2)s1`: the inhibition was 2.51%.

Regarding `NS(=O)(=O)c1ccc(NC(=O)COC(=O)c2ccc(Cl)nc2)cc1`, the inhibition was -4.23%.

Turning to `Cc1cccc(N=Nc2c(C)[nH]n(-c3ccccc3)c2=O)c1`, the inhibition is -4.8%.

For the compound `CCOC(=O)N1CCN(C(=O)COCc2cc(-c3ccc4c(c3)OCO4)on2)CC1`, the inhibition is -7.65%.

For the compound `CCCc1c(C(=O)O)cnn1-c1ccc(Cl)cc1`, the inhibition is 9.39%.

In the case of `COc1ccc2[nH]c(=O)c(CN(Cc3cccnc3)S(=O)(=O)c3ccccc3F)cc2c1`, the inhibition was -10.7%.

`CC1C(=O)Nc2ccccc2N1C(=O)c1c(F)cccc1F` (configuration not stated): the inhibition is -5.2%.

As to `OC(COc1ccc2ccccc2c1)CN1CCOCC1` (configuration not stated), the inhibition is 26.8% (active).

Regarding `Cc1cccc(NC(=O)c2nc(S(=O)(=O)Cc3ccccc3)ncc2Cl)c1`, the inhibition was 34.1% (active).

Consider `CC1CCN(C(=O)CCc2nnc3ccc(NCc4ccco4)nn23)CC1`, for which the inhibition is 12.6%.

`Brc1ccc(C2CC(c3ccccc3)=Nc3ccccc3N2)cc1` (configuration not stated): the inhibition was 105% (active).

On to `COc1ccc2c(c1OC)C(=O)N(c1ccc(O)cc1)C2`, for which the inhibition was 29.7%.

Turning to `COc1ccc(OC(C)C(=O)NCCc2nc3ccccc3[nH]2)cc1` (configuration not stated), the inhibition was -1.88%.

Regarding `S=C(NN=C1CCN(Cc2ccccc2)CC1)NC1CCCCC1`, the inhibition was 9.13%.

For `COC(=O)c1cc(CNC(=O)CC(C)c2ccccc2)ccc1OC` (configuration not stated), the inhibition is -4.17%.

Regarding `CCOc1cccc(/C=N/N2C(=O)CSC2=S)c1O`, the inhibition was 38% (active).

`Cc1ccc(NC(=O)OCc2cncs2)cc1`: the inhibition was 70.8% (active).

Regarding `O=C(c1ccc(Cl)c(S(=O)(=O)N2CCCCC2)c1)N1CCCCCC1`, the inhibition is -21.7%.

`O=C(CC1CCCCC1)NCc1ccccc1`: the inhibition was 107% (active).

Regarding `COCCNc1ncnc2c1nc1n2CCCC1`, the inhibition is -7.74%.

As for `Cc1ccc(C)c(-n2cc(CN3CCN(C(=O)c4ncn[nH]4)CC3)c(-c3ccccc3)n2)c1`, the inhibition is 8.93%.

In the case of `COC(=O)c1c(NC(=O)c2ccccc2F)sc2c1C(C(=O)OC)CC2` (configuration not stated), the inhibition is -16.3%.

As to `COc1cccc2c(C)c(C(=O)O)[nH]c12`, the inhibition was -35.1% (active).

Turning to `CCc1cccc(C)c1NS(=O)(=O)c1c(C)nc2sccn2c1=O`, the inhibition is -3.6%.

For `COc1ccc(CNC(=O)C(C)n2nc(C)c3c(C)n(-c4ccccc4)nc3c2=O)c(OC)c1` (configuration not stated), the inhibition is -6.6%.

For the compound `CCOC(=O)c1cccc(NS(=O)(=O)c2c(C(=O)N3CCCCCC3)c(C)n(C)c2C)c1`, the inhibition was -9.67%.

As to `Cc1n[nH]c(=O)n1-c1ccc(Oc2ccccc2)cc1`, the inhibition was 32% (active).

For `COc1ccc(S(=O)(=O)N2CCCC(C(=O)Nc3ccc(NC(=O)c4ccccn4)cc3)C2)cc1` (configuration not stated), the inhibition was 63.5% (active).

For the compound `COc1cccc(/C=C2\Sc3ccc(C(=O)NCC4CCCO4)cc3N(C)C2=O)c1` (configuration not stated), the inhibition is 11.4%.

For `CC1=C(C(=O)OCC2CCCCC2)C(c2ccc(F)cc2)NC(=O)N1` (configuration not stated), the inhibition is -7.87%.

With `O=C(CCc1nnc(Cc2ccc3c(c2)OCO3)o1)NCCc1ccccc1Cl`, the inhibition was -5.99%.
